Shown are actives, neighbours in structure and some others; about 7.1% of the full set was active somewhere.
MCF10A rerep = inducers of DNA re-replication in MCF 10A breast cells; MCF 10A DNA re-replication, Hoechst nuclear intensity, 48 h; Potency, µM (doses to about 46.1 µM), for the others: top-dose activity, positive = re-replication, most hits filed as activators; hit rate 2.9% among 350,000; further: potency means the concentration at half of the fitted maximal effect; % of control where 0% means no effect; nearly all actives have a fitted effect of over 50% in size
PINK1 expr mod = changes PINK1 expression | Potency, µM (highest dose often 76.6 µM), without a hit: at the top dose activation (PINK1 increase), usual class: activators | hit rate 0.2% among 410,000 | AID 624263 | PINK1 immunofluorescence, high-content cytometry, 24 h; active means well fitted activation curve with a large enough effect; inconclusive means small, poorly fitted or top-dose-only effect; cell line not stated here; further: potency means the concentration at half of the fitted maximal effect; % of control where 0% means no effect; nearly all actives have a fitted effect of over 65% in size
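Compound titrations (5 concentrations, 24 h) on a stable cell line; DMSO and CCCP controls. Endpoint: fixed-cell PINK1 immunofluorescence with mitochondrial, cell and nuclear markers, scanned by microplate cytometer.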
ATXN2 expr inh = reduces ATXN2 reporter expression in HEK-293 cells | HEK-293 ATXN2-luciferase reporter, luminescence, 24 h | hit rate 0.72% among 360,000 | Potency, µM (highest dose often 57 µM), inactives show at the highest dose activity change, negative = inhibition, usual class: inhibitors | AID 1745845; further: potency means the concentration at half of the fitted maximal effect; on the % scale 0 is the no-effect control and ±100 the full control effect; nearly all actives have a fitted effect of over 55% in size
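qHTS (up to 57 uM final) was run with 24 h compound exposure of reporter cells at 37 °C. Each well was multiplexed: SteadyGlo luminescence measured ATXN2-luciferase expression after a fluorogenic Gly-Phe-AFC viability readout (25 uM final).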
IL1B secr inh = inflammasome signaling inhibition, IL-1 beta readout; activity change, % at 57.5 µM; hit rate 4.7% among 360,000; THP-1 LPS/ATP IL-1B secretion, AlphaLISA, 16 h; stronger effect = lower value; in the data active means activity change below about -50%; inconclusive means mostly about -30% to -49%; further: on the % scale 0 is the no-effect control and ±100 the full control effect
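Secreted IL-1B measured by AlphaLISA bead assay after 16 h compound exposure of THP-1 cells; compounds (final up to 57.5 uM) added 1 h before LPS (250 ng/mL) and ATP (1.25 mM) stimulation; lower signal means less secretion.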
ATXN viability = cell viability loss in ATXN counter-screen. S2 cells (HEK-293 line with an ATXN2-luciferase reporter) viability, CellTiter-Fluor protease fluorescence, 24 h. Potency, µM (series often up to 56.7 µM), actives largely listed as cytotoxic. hit rate 0.49% among 400,000. AID 651635; further: potency means the concentration at half of the fitted maximal effect; nearly all actives have a fitted effect of over 40% in size
SW480 rerep = DNA re-replication induction in SW480 cells; hit rate 1.8% among 340,000; SW480 DNA re-replication, Hoechst DNA content imaging, 48 h; Potency, µM (titrated, usually from 46.1 µM), without a hit: top-dose re-replication activation, hits mostly activators; further: potency means the concentration at half of the fitted maximal effect; % of control where 0% means no effect; nearly all actives have a fitted effect of over 55% in size
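Treated cells incubate 48 hr (37 C, 5% CO2), are stained 40 min with Hoechst, and nuclear fluorescence is enumerated; a rise in nuclei with high DNA signal marks re-replication.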
An asterisk follows results filed as active; ! = repeats disagree; [ ] = remark or other dose. Unless noted, the call rests on the fitted dose curve; in most records, active means well fitted curve in the direction sought with a large enough effect; inconclusive means small, poorly fitted or top-dose-only effect, or another doubt; inactive means no such curve, though single readings can be large; an effect the other way counts as inactive or inconclusive.

Screening COc1ccc(Cl)c2sc(N(CCN(C)C)C(=O)CCS(=O)(=O)c3ccc(C)cc3)nc12 returned MCF10A rerep inconclusive, PINK1 expr mod 0%, ATXN2 expr inh -30%, IL1B secr inh -15, ATXN viability inconclusive and SW480 rerep -18%.
For COc1ccc(C2CC(c3ccc(C(F)(F)F)cc3)=NN2c2ccc(S(N)(=O)=O)cc2)cc1 (centres undefined) the results were MCF10A rerep inconclusive, PINK1 expr mod 0%, ATXN2 expr inh inconclusive, IL1B secr inh -26 and SW480 rerep 0.52µM*.
`CCn1c(=O)cc(SCC(=O)NCCc2ccc(OC)cc2OC)c2ccccc21` gave PINK1 expr mod 1%, ATXN2 expr inh -11% and ATXN viability inactive.
COc1cc2nc(N3CCOCC3)nc(NC3CCN(C)CC3)c2cc1OC was read as PINK1 expr mod 0%.
Screening CCOC(=O)C1(CCOc2ccccc2)CCN(Cc2ccc(O)c(OCC)c2)CC1 returned MCF10A rerep inconclusive, PINK1 expr mod 3%, ATXN2 expr inh -24%, IL1B secr inh -89*, ATXN viability inactive and SW480 rerep inconclusive.
`CCN(CC)/[N+]([O-])=N/OCOC(=O)C(C)c1ccc2cc(OC(C)=O)ccc2c1` (centres undefined) gave PINK1 expr mod -1%.
Screening CCN(CC)c1ccc(/C=N/NC(=O)CNC(=O)C2COc3ccccc3O2)c(O)c1 (centres undefined) returned MCF10A rerep 6.5µM*, PINK1 expr mod 0%, ATXN2 expr inh inconclusive, IL1B secr inh 87, ATXN viability inactive and SW480 rerep 6.5µM*.
For COCCNC(=O)CSc1nc2cc(OC)c(OC)cc2c(=O)n1Cc1ccc(OC)cc1 the results were MCF10A rerep 14%, PINK1 expr mod 10%, ATXN2 expr inh 3%, IL1B secr inh 9, ATXN viability inactive and SW480 rerep 7%.
For CCCn1c(CC)nc([N+](=O)[O-])c1S(=O)(=O)c1ccccc1 the results were MCF10A rerep 3.7µM*, PINK1 expr mod 3%[38.3 µM], ATXN2 expr inh inconclusive, IL1B secr inh -104* and SW480 rerep inconclusive.
COc1cc2nccc(Oc3ccc(NC(=O)C4(C(=O)Nc5ccc(F)cc5)CC4)cc3)c2cc1OC was read as ATXN2 expr inh 19µM*.
Clc1ccc2nc(-c3ccc(Cl)nc3)[nH]c2c1 was read as MCF10A rerep inconclusive, PINK1 expr mod 0%, ATXN2 expr inh 36%, IL1B secr inh -68*, ATXN viability inactive and SW480 rerep 13µM*.
`CS(=O)(=O)c1nc(-c2ccccc2)cc(-c2ccccc2)c1C#N` gave MCF10A rerep 2.9µM*, PINK1 expr mod -1%, ATXN2 expr inh inconclusive, IL1B secr inh -56* and SW480 rerep 6.5µM*.
COc1ccc(C(=O)Nc2ccc(S(=O)(=O)N3CCOCC3)cc2)cc1[N+](=O)[O-] was read as MCF10A rerep 4.6µM*, PINK1 expr mod 2%, ATXN2 expr inh -13%, IL1B secr inh inconclusive, ATXN viability inactive and SW480 rerep -14%.
For CC(C)C(N)c1csc(NC(=O)Nc2ccccc2C(C)(C)C)n1 (centres undefined) the results were PINK1 expr mod 5%, ATXN2 expr inh -17%, IL1B secr inh -60* and ATXN viability inactive.
Cc1cc(C)cc(-n2c(C)c3c(C)nnc(C)c3c2C)c1 was read as MCF10A rerep 10%, PINK1 expr mod inconclusive, ATXN2 expr inh -22%, IL1B secr inh -2, ATXN viability inactive and SW480 rerep 23µM*.
Screening Cc1cc(Cl)c(OCCCNC2CCCC2)c(Br)c1 returned MCF10A rerep 21%, PINK1 expr mod 14%, ATXN2 expr inh -28%, IL1B secr inh -73*, ATXN viability inactive and SW480 rerep inconclusive.
Cc1ccc(C(=O)C[n+]2cc(-c3ccc(C)cc3)n3c2CCCCC3)cc1 was read as MCF10A rerep inconclusive, PINK1 expr mod inconclusive, ATXN2 expr inh inconclusive, IL1B secr inh -96*, ATXN viability inconclusive and SW480 rerep 11%.
`Cc1ccc(CNC(=O)CCC(=O)N2CC3CCCN3c3ccccc32)cc1` (centres undefined) gave PINK1 expr mod 1%.
O=C(NC1CCCCC1)C(c1ccncc1)N(Cc1ccc(F)cc1)C(=O)c1ccccn1 (centres undefined) was read as MCF10A rerep 14%, PINK1 expr mod 0%, IL1B secr inh -3, ATXN viability inactive and SW480 rerep -3%.
Screening O=C1NC[C@H](Cc2ccccc2)N(C[C@H]2CCCN2C[C@H](Cc2ccccc2)N2C[C@H](Cc3ccc(O)cc3)N(CCc3ccccc3)C(=O)C2=O)C1=O returned MCF10A rerep inconclusive, PINK1 expr mod 3%, ATXN2 expr inh -20%, IL1B secr inh -52*, ATXN viability inconclusive and SW480 rerep inconclusive.
For Cc1cccc(C)c1NC(=O)C1C(c2ccc3c(c2)OCO3)=Nc2ccccc2N1C(=O)c1cccc(C(F)(F)F)c1 (centres undefined) the results were IL1B secr inh -57*.
Screening O=c1[nH]c(-c2ccccn2)nc(C(F)(F)F)c1Br returned MCF10A rerep 18µM*, PINK1 expr mod 1%, ATXN2 expr inh -26%, IL1B secr inh 48, ATXN viability inconclusive and SW480 rerep 10µM*.
COCc1c(C(=O)N2CC3CCC2C3)cnn1-c1nccc(-c2ccccc2OC)n1 (centres undefined) was read as PINK1 expr mod 1% and ATXN viability inactive.
C=CCSc1nnc(-c2cc3c(C(F)(F)F)nn(C)c3s2)n1C was read as MCF10A rerep 9%, PINK1 expr mod 1%, ATXN2 expr inh 2%, IL1B secr inh -13, ATXN viability inactive and SW480 rerep -3%.
For Cc1ccc(N2C(=O)NC(NC(=O)C3CC3)(C(F)(F)F)C2=O)cc1 (centres undefined) the results were MCF10A rerep 3%, PINK1 expr mod 4%, ATXN2 expr inh 5%, IL1B secr inh -8, ATXN viability inactive and SW480 rerep -1%.
Screening COc1ccc(C(=O)OCCN2C(=O)c3ccccc3C2=O)cc1 returned MCF10A rerep -3%, PINK1 expr mod 11µM*, ATXN2 expr inh 8%, IL1B secr inh 2, ATXN viability inactive and SW480 rerep -6%.
O=C(Nc1ccc(F)cc1)C1CC(=O)n2cnnc2N1 (centres undefined) was read as MCF10A rerep -29%, PINK1 expr mod 1%, ATXN2 expr inh -8%[2.22 µM], IL1B secr inh 14, ATXN viability inactive and SW480 rerep 0.65µM*.
